Shn3 inh set2 = reduction of Shn3 3'UTR firefly luciferase signal, primary screen, Schnurri-3 inhibitor project, cell-based, Clone20 osteoblasts, set 2; Clone20 osteoblast Shn3 3'UTR firefly luciferase, 24 h; inhibition, % at 12.5 µM; 360,000 tested, 0.52% active; AID 588674, 2011;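 active = mean inhibition of at least 75% with every replicate also reaching 75%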;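 note: 0% = median of neutral control wells and 100% = pilot-screen positive control compound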
TRPM1 prom inh = inhibitors of MITF-dependent TRPM1 promoter reporter, primary screen, cell-based, SK-MEL-5, single point, luciferase | SK-MEL-5 TRPM1 promoter luciferase, 24 h | inhibition, % at 12.5 µM | 330,000 tested, 0.83% active;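 active = mean inhibition across replicates of 60% or more, whatever share of single replicates reaches that level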
CF NFkB block = inhibitors of PAF-induced NF-kB signaling, primary screen, cell-based, GFP fluorescence, uHTS; KKLEB NF-kB-GFP reporter, GFP fluorescence overnight; inhibition, % at 5 µM; 360,000 tested, 0.86% active;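 active = at least 50% inhibition at 5 µM, scaled per plate between neutral and stimulator controls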;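 note: PAF is a Pseudomonas aeruginosa culture filtrate used as stimulus; plate controls were PAF-stimulated DMSO wells for no effect and unstimulated DMSO wells for full effect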
HIF-2a block = HIF-2a reporter inhibitors, primary screen, luminescence, 786-0 RCC cells; 786-0 RCC cells HIF-2a reporter, luciferase luminescence, overnight; inhibition, % at 18.8 µM; 360,000 tested, 0.72% active; AID 624352, 2012;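 active = inhibition of the luminescence signal of 40% or more relative to plate controls, in a single-dose primary screen at 18.75 µM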
KKLEB cytotox = cytotoxicity in KKLEB CF airway cells, primary screen, cytotoxicity control for CF NF-kB inhibitor project, cell-based, uHTS, fluorescence assay plates; KKLEB CF airway cells viability, ATPlite luminescence, overnight; stronger effect = lower value; cells stimulated with P. aeruginosa culture filtrate; activity change (cytotoxicity), % at 5 µM; 360,000 tested, 0.36% active;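 active = corrected activity change at or below -50% at 5 µM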
Peg3 prom inh = Peg3 promoter-driven luciferase inhibitors, primary screen, cell-based, HeLa, luciferase luminescence | HeLa PEG-Prom luciferase reporter, overnight | inhibition, % at 20 µM | 360,000 tested, 1.7% active | AID 588405, 2011;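 active = inhibition of at least 50% at 20 µM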
* = called active by the depositor; nt = no result shown. Sampled rows, rich in hits. Any-hit rate of the full collection: about 2.7%.

SMILES	Shn3 inh set2	TRPM1 prom inh	CF NFkB block	HIF-2a block	KKLEB cytotox	Peg3 prom inh
CCCc1nc2ccc(C)cn2c1Cc1ccc(OC)cc1C	19	nt	-28	-16	11	-34
COc1ccc(CCNCC(O)COc2ccc(Cl)cc2)cc1OC (stereo unspecified)	-13	-4	8	6	-5	-16
CCOc1cc(/C=C2/C(=O)ON=C2C)ccc1OCc1ccccc1F	84	40	-42	17	19	97*
CC(C)(C)n1nnnc1C(CCc1ccccc1)N1CCN(C/C=C/c2ccccc2)CC1 (stereo unspecified)	76	nt	15	-27	-17	0
COc1ccc2cc3cc(C(=O)Nc4ccccc4N4CCN(C)CC4)oc3nc2c1	14	66*	12	55*	-22	115*
COc1ccc(NC(=O)C2Cc3c(-c4cccc(C(N)=O)c4)ccnc3O2)cc1OC (stereo unspecified)	30	nt	-15	2	10	1
Cc1nn(-c2ccccc2)nc1C(=O)Nc1cccc(C(=O)NC2CC2)c1	3	nt	-26	3	-6	48
CC(=O)Nc1ccc(OCc2cn(CC(=O)c3ccc(O)cc3)nn2)cc1	-4	nt	10	2	5	-11
COC(=O)c1ccc(COC(=O)C2CCN(S(=O)(=O)c3c(C)cc(C)cc3C)CC2)o1	-29	nt	-10	11	-1	-4
O=C(N/N=C/c1cc([N+](=O)[O-])ccc1O)c1cccc2cc[nH]c12	47	74*	18	-12	-14	40
COc1cccc2c(C)nc(Nc3nc(CSc4nnc(C)s4)cc(=O)[nH]3)nc12	3	16	-5	14	11	76*
CCCCCCn1ccc(=N)cc1	86*	19	-2	19	2	7
COc1ccc(S(=O)(=O)N(C)C[C@H]2OCc3cnnn3CCCC(=O)N([C@@H](C)CO)C[C@H]2C)cc1	1	nt	7	8	-1	7
CC(C)Nc1nnc(SCC(=O)Nc2ccc3c(c2)C(=O)c2ccccc2C3=O)s1	12	-49	-48	-306	-5	87*
Cc1[nH]c2ccccc2c1/C=N/Nc1nc(Nc2ccccc2)nc(N2CCOCC2)n1	22	-65	19	-124	-32	-12
Cc1cc(-n2c(C)cc(C(=O)COc3ccccc3[N+](=O)[O-])c2C)no1	-27	-34	-9	-179	10	-150
COC1C(CO)OC(n2c3c(Cl)cccc3c3c4c(c5c6cccc(Cl)c6[nH]c5c32)C(=O)NC4=O)C(O)C1O (stereo unspecified)	0	86*	-94	34	-36	28
CC(=O)Nc1ccc(N/C(N)=N/c2nc(C)cc(C)n2)cc1	-3	10	-15	24	13	38
Cc1c(CCC(=O)NCCCC(=O)O)c(=O)oc2cc3oc4c(c3cc12)CCCC4	25	31	-7	72*	4	-69
O=C(CCN1CCc2ccccc2CC1)c1ccc2c(c1)OCCO2	44	3	10	16	4	106*
O=C(O)c1cccc(N2C(=O)/C(=C/c3ccc([N+](=O)[O-])cc3)C=C2c2ccccc2)c1	-2	10	4	57*	4	53*
CCCCc1ccc(S(=O)(=O)NCCc2ccncc2)cc1	42	11	5	7	-8	12
CC(=O)NC(c1ccccc1)c1nc(-c2ccc3ccccc3c2)cs1 (stereo unspecified)	-5	nt	-9	-242	0	-164
COc1ccc(OC(=O)C(C)N2C(=O)c3ccccc3C2=O)cc1 (stereo unspecified)	-10	-7	15	17	1	5
O=C(CC1c2ccccc2C=C(c2ccsc2)N1c1ccc(-c2cccnc2)cc1)C1CC1 (stereo unspecified)	nt	nt	nt	-59	nt	nt
SMILES	Shn3 inh set2	TRPM1 prom inh	CF NFkB block	HIF-2a block	KKLEB cytotox	Peg3 prom inh
CN1OC[C@@H]2CN(C(=O)Nc3ccccc3)[C@H](c3ccc(N4CCCCC4)cc3)C[C@@H]21	-3	nt	-22	-5	-12	5
CC(=O)NC1C(O)OC(CO)C(O)C1O (stereo unspecified)	97*	2	-12	9	9	-7
CCN(CC)C(=S)SSC(=S)N(CC)CC	-3	31	-21	28	5	68*
COC[C@H]1CCCN1c1ccc2c(c1)O[C@H](COCc1ccccc1)CN([C@H](C)c1ccccc1)S2(=O)=O	nt	nt	nt	-4	nt	nt
CCNC(=O)C[C@@H]1C=C[C@@H](NS(=O)(=O)c2ccc(F)cc2)[C@@H](CO)O1	nt	nt	nt	13	nt	nt
CCCN1C(=O)S/C(=C\c2ccc(N3CCOCC3)o2)C1=O	89*	-57	-7	-178	12	-169
Cc1ccc(C(=O)N/N=C/c2c(O)ccc3ccccc23)cn1	94*	60	12	-34	2	45
COCCNC(=O)C1CCCN(C(=O)Cc2ccc(F)cc2)CC1 (stereo unspecified)	-7	nt	-16	1	4	-30
O=C1NC(Cc2ccc(O)cc2)c2nc3cc(F)c(F)cc3c(=O)n2-c2cc3ccccc3cc21 (stereo unspecified)	51	nt	-6	-3	2	47
CCCCCCCCC1=NCCc2c1[nH]c1ccccc21	17	6	-4	9	-4	91*
O=C(Cc1csc(Nc2nc(=S)[nH]c3ccccc23)n1)NCc1ccc(Cl)cc1	10	7	19	-5	-41	31
CN1CCN(C(c2ccc(Cl)cc2)c2cc(Cl)c3cccnc3c2O)CC1 (stereo unspecified)	77	43	38	50*	-42	65*
CCc1nc2ccc(C(=O)Nc3cccc(NS(C)(=O)=O)c3)cn2c1N(CCC(C)C)CCN(C)C	2	nt	4	-6	-12	-15
COc1cc(CNc2ncnc3c2[nH]c2ccc(C)cc23)cc(OC)c1	-9	17	29	23	-13	24
CCCCSc1nc(N)nc2c1ncn2C1OC(CO)C(O)C1O (stereo unspecified)	-1	nt	2	-49	3	-15
O=C(N/N=C\c1cc(Br)ccc1O)c1ccc(S(=O)(=O)N2CCCCC2)cc1	91*	74*	22	14	-19	29
CCN(CC)S(=O)(=O)c1ccc(N/N=C(\C)c2ccc(OC)cc2O)nc1	91*	55	-5	6	0	38
CC(=O)C1=CCC(c2ccccc2)N(S(=O)(=O)c2ccccc2)C1 (stereo unspecified)	4	nt	-12	19	-16	4
